This is a sample that favours compounds with a hit; in the whole collection about 9.2% have one here.
FLuc counter: qHTS profiling assay for firefly luciferase inhibitor/activator using purifed enzyme and Km concentrations of substrates (counterscreen for miR-21 project); Luciferin 4-monooxygenase (Photinus pyralis), P08659; purified FLuc, Km substrates, luminescence inhibition; Potency, µM (doses to about 57.5 µM), without a hit: at the highest dose activity change, negative = inhibition, usual class: inhibitors; hit rate 6.9% among 360,000; AID 588342, 2011;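 note: plate controls were vehicle for no effect and reference inhibitor for full effect; nearly all actives have a fitted effect of over 55% in size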
Target sequence (P08659 whole entry, looked up): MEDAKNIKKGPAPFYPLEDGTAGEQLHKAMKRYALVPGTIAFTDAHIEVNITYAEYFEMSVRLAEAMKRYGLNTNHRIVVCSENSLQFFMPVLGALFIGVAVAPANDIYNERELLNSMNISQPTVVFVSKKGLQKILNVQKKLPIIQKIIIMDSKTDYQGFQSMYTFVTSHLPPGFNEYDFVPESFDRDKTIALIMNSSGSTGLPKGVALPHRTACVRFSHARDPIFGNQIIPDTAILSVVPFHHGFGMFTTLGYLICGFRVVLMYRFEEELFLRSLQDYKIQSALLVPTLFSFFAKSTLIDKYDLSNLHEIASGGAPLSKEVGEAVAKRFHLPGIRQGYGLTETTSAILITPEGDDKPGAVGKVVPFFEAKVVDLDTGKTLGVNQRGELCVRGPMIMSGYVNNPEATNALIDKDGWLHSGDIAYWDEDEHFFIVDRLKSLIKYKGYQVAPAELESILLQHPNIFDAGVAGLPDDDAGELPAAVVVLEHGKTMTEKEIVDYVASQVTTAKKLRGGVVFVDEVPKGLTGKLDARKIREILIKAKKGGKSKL
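Purified P. pyralis luciferase, 10 nM final, with Km-level 10 uM D-luciferin and 10 uM ATP in 50 mM Tris acetate pH 7.5, 10 mM Mg acetate, 0.01% Tween-20, 0.05% BSA; 6-point qHTS titration about 60 µM downward; luminescence read.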
ELG1 DNA repair: qHTS screen for small molecules that inhibit ELG1-dependent DNA repair in human embryonic kidney (HEK293T) cells expressing luciferase-tagged ELG1. AID 504467, 2011. Potency, µM (series often up to 46.1 µM), inactives show at the highest dose activity change, negative = inhibition, most hits filed as inhibitors. hit rate 2.3% among 330,000. HEK293T ELG1-luciferase reporter, luminescence, 16 h; DNA damage induced by 5-fluorouridine; note: % is set by controls: 0 for no effect and ±100 for the full control effect; nearly all actives have a fitted effect of over 55% in size
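Luminescence from the luciferase reporter, measured 30 min after ONE-Glo reagent at room temperature, was the read-out. Beforehand, 2,000 cells per well were exposed for 16 hr at 37 °C to 5-fluorouridine together with compound or vehicle.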
SMN2 splice enh: qHTS Assay for Enhancers of SMN2 Splice Variant Expression. HEK293 SMN2-luciferase splicing reporter, luminescence, 30-36 h. Potency, µM (series often up to 46.1 µM), inactives show at the top dose activity change, positive = activation, usual class: activators. hit rate 2.8% among 210,000. AID 1458, 2008; note: % of control where 0% means no effect; nearly all actives have a fitted effect of over 55% in size
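HEK293 cells carry an SMN2 minigene-luciferase reporter in which exon 7 inclusion puts luciferase in frame. Cells were seeded at 2000 cells/well, attached for 10-12 hours, then exposed to compounds for 30-36 hours at 37C before ONE-Glo luminescence.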
ELG1 genotoxic: qHTS screen for small molecules that induce genotoxicity in human embryonic kidney (HEK293T) cells expressing luciferase-tagged ELG1 | HEK293T ELG1-luciferase reporter, luminescence, 16 h | AID 504466, 2011 | hit rate 1.3% among 330,000 | Potency, µM (series often up to 46 µM), for the others: at the top dose activity change, positive = activation, usual class: activators; note: % of control where 0% means no effect; nearly all actives have a fitted effect of over 60% in size
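Luminescence read-out: rising ELG1-luciferase signal, reflecting elevated ELG1 protein under genetic stress, flags genotoxic compounds. Cells were treated for 16 hr at 37 °C before ONE-Glo detection.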
Rab9 promoter act: qHTS Assay for Rab9 Promoter Activators; Huh7 Rab9 promoter-luciferase reporter, luminescence, 24 h; Potency, µM (top dose mostly 9.22 µM), for the others: top-dose activation, negative = inhibition, actives largely listed as activators; hit rate 2.8% among 320,000; note: % of control where 0% means no effect; nearly all actives have a fitted effect of over 60% in size
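Luminescence from Amplite-detected luciferase (10 minutes, ambient) reports Rab9 promoter activation. Before that, stable Rab9-luciferase Huh7 cells (1500/well, reduced-serum OP-MEM I plus 10% FBS) were exposed to compound for 24 hours at 37C.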
NPC1 promoter act: qHTS Assay for NPC1 Promoter Activators; Huh7 NPC1 promoter luciferase reporter, 24 h; Potency, µM (top dose mostly 9.22 µM), for the others: at the top dose activation, actives largely listed as activators; hit rate 2.4% among 320,000; AID 485313, 2010; note: % of control where 0% means no effect; nearly all actives have a fitted effect of over 60% in size
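Stable NPC1-promoter luciferase Huh7 line; cpd (DMSO) 24 h, 37 °C, 5% CO2; Amplite luciferase reagent 10 min RT; luminescence readout. qHTS format.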
Numbers without * were called inactive; ? = inconclusive; · = not tested or not shown; [ ] = another dose, or the depositor's remark. Calls come from the whole dose curve; as a rule, active = well fitted curve in the direction sought with a large enough effect; inconclusive = small, poorly fitted or top-dose-only effect, or another doubt; inactive = no such curve, though single readings can be large; an effect the other way counts as inactive or inconclusive. Potency is the fitted concentration of half-maximal effect.

SMILES	FLuc counter	ELG1 DNA repair	SMN2 splice enh	ELG1 genotoxic	Rab9 promoter act	NPC1 promoter act
Cc1oc2cc3oc(=O)c(CCC(=O)N(C)CC(=O)O)c(C)c3cc2c1C	7.57µM*	16.8%	·	0.9%	-6.8%	-4.1%
O=S(=O)(Nc1ccc(-n2cnnn2)cc1)c1cccs1	1.1%	?	·	-3.8%	5.8%	-1.1%
COc1ccccc1N1CCN(c2nc3ccc(C)cc3nc2-n2nc(C)cc2C)CC1	-2.7%	·	-7.0%	·	·	·
O=C(Nc1ccc(F)cc1F)c1cccc(C(=O)Nc2ccc(F)cc2F)n1	-1.2%	16.4µM*	·	18.3µM*	-7.8%	-5.6%
O=c1[nH]c(SCc2c(F)cccc2Cl)nc2c1CCC2	-8.9%	·	·	·	·	·
COCCCN(C(=O)CC1OC(=O)c2ccccc21)c1c(N)n(Cc2ccccc2)c(=O)[nH]c1=O (stereo not given)	-1.8%	?	·	8.2%	-1.7%	-5.3%
CC(=O)n1cc(/C=N/NC(=O)c2ccccc2O)c2ccccc21	9.53µM*	29.4%	·	11.5%	?	27.8%
CCOC(=O)c1csc(NC(=O)C2=COCCO2)n1	15.1µM*	?	·	9.2µM*	2.82µM*	2.51µM*
Cc1ccc2c(c1)nnn2C1CCN(C(=O)C23CC4CC(CC(C4)C2)C3)CC1	4.7%	23.1µM*	-61.3%	-3.7%	-7.3%	-0.8%
N#C/C(=C/c1ccc(O)c([N+](=O)[O-])c1)C(=O)Nc1ccccc1	13.5µM*	2.1%	·	-4.7%	-6.7%	-30.5%
CCc1nnc2c(Nc3cccc(F)c3)nc3ccc(C(=O)c4ccccc4)cc3n12	-1.6%	·	-2.5%	·	·	·
CCN(CC)c1ccc(/C=N/NC(=O)CNC(=O)c2ccc3c(c2)OCCO3)cc1	16.9µM*	1.5%	·	-3.1%	5.9%	2.7%
O=C(Nc1cccc(Cl)c1)c1ccc2ncsc2c1	19µM*	?	·	?	3.55µM*	3.98µM*
COc1ccccc1CCNC(=O)C(=O)Nc1cc2c3c(c1)CC(=O)N3CCC2	1.2%	?	·	1.5%	-5.6%	3.7%
Cc1ccc(S(=O)(=O)Nn2c(C)ccc2C)cc1	-4.5%	10.5%	21.2%	2.2%	0.5%	2.8%
COc1cccc(-n2nnc(-c3nc(-c4ccccc4F)no3)c2C)c1	2.39µM*	·	·	·	·	·
COc1ccccc1C(=O)Nc1cccnc1	-2.0%	5.4%	·	2.9%	-0.5%	-5.8%
O=C(CSc1nc2ccc([N+](=O)[O-])cc2[nH]1)NC1CCCCCC1	0.6%	16.4µM*	·	-8.5%	2.6%	-4.6%
O=C(O)c1cc(Br)ccc1NN=C1CCCCC1	?	?	-10.2%	3.7%	-0.9%	0.4%
Cc1ccc(C(=O)N(CC(C)C)c2nc3ccccc3s2)o1	?	-1.5%	·	-5.8%	12.2%	8.2%
N#C/C(=C\c1ccc(N2CCOCC2)o1)C(=O)Nc1ccc(O)cc1	5.36µM*	?	15.8µM*	?	25.2%	21.8%
COc1ccc(OC)c(NC(=O)CN2CCC(C(=O)c3ccc(C)cc3)CC2)c1	-0.4%	20.6µM*	1.7%	-13.1%	-3.1%	6.9%
COC(=O)C1Cc2c([nH]c3ccccc23)C(C(C)C)N1 (stereo not given)	-2.5%	?	·	3.2%	-11.8%	-0.6%
O=C(Nc1nc2c(F)cc(F)cc2s1)c1ccc([N+](=O)[O-])o1	16.9µM*	?	·	-0.9%	1.58µM*	2.24µM*
COc1ccc(N/C=C\C(=O)c2ccc3c(c2)OCO3)cc1	0.269µM*	?	?	?	3.55µM*	1.78µM*
SMILES	FLuc counter	ELG1 DNA repair	SMN2 splice enh	ELG1 genotoxic	Rab9 promoter act	NPC1 promoter act
COc1cc(C(=O)Nc2cc(C)c(OCC(=O)N3CCOCC3)c(C)c2)cc(OC)c1OC	4.0%	13.8%	·	9.3%	1.9%	-3.8%
Cc1nc(C)c(-c2nnc(-c3ccc(C(C)(C)C)cc3)o2)cc1C(=O)NN	23.9µM*	-19.7%	-11.1%	-1.3%	1.4%	-4.7%
CCOC(=O)N1CCN(C(=O)C2CCCN(c3nc4ccc(OCC)cc4s3)C2)CC1 (stereo not given)	12µM*	-14.0%	21.4%	-0.8%	4.9%	10.8%
CCOc1ccc2nc(N3CCCC(C(=O)NC4CCCC4)C3)sc2c1 (stereo not given)	3.01µM*	10.2%	·	-6.4%	?	?
CC(=O)NNC(=O)CCn1c2c(c3ccccc31)CCCC2	0.5%	-7.6%	·	-5.3%	-6.1%	-0.8%
Cc1cc(S(=O)(=O)Nc2ccc3oc4c(c3c2)CCCC4)ccc1Cl	?	·	-39.0%	·	·	·
Cc1cccc(-n2ncc3c(N4CCOCC4)ncnc32)c1	0.536µM*	?	-67.7%	?	0.355µM*	0.355µM*
O=C(C1CCCN(S(=O)(=O)c2cccc3nsnc23)C1)N1CCN(c2ccccc2Cl)CC1 (stereo not given)	-1.0%	·	-12.0%	·	·	·
Cc1ccc(OCc2cc(C(=O)NCc3ccc(OC(F)(F)F)cc3)no2)cn1	3.2%	-2.7%	·	-8.0%	2.0%	-2.2%
Cc1ccc(NC(=O)Cn2ccc([N+](=O)[O-])n2)cc1Cl	0.9%	?	-8.9%	1.4%	2.4%	-0.7%
Cc1cc(C)c2c(N)c(C(=O)NN)sc2n1	-15.2%	?	·	8.1%	-2.6%	0.9%
Cc1ccc(S(=O)(=O)N2CCC(C(=O)Nc3nnc(-c4ccco4)s3)CC2)cc1	1.1%	-14.5%	28.1%	-3.3%	-0.1%	-0.9%
CCc1ccc(OCc2nnc(SCC(=O)NC3CCCCC3)o2)cc1	10.7µM*	0.9%	·	1.7%	1.3%	-0.6%
CCOc1cc(CNCc2ccccc2)ccc1OCc1ccc(Cl)cc1	0.8%	?	·	-6.2%	-0.8%[1.84 µM]	-11.6%
Nc1cc2c(cc1O)CCCC2	?	?	·	8.0%	25.9%	10.9%
Cc1cc(C)c2c(N)c(C(=O)N/N=C/c3ccccc3)sc2n1	3.38µM*	?	·	?	1.78µM*	1.78µM*
Cn1c(SCC(=O)c2ccccc2)nnc1-c1ccccn1	16.9µM*	?	·	?	3.55µM*	?
